Out of some 5,500 compounds screened, about 2,000 (36%) were called active. Inconclusive results (about 18%) are left out. Cut-off read from the data, not from the text of the source: active = normalized growth mostly below about 0.91 (no sharp cut-off); inconclusive = no clear call, values can overlap the other calls; inactive = mostly above about 0.92. The list shows a part of the results.
Assay: chemical genetic growth profiling, strain panel (AID 1159580);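 note: tested at 20 µM; growth read once vehicle control cultures reached saturation at 30 °C; 1 = growth at the plate median or of vehicle wells; lower values mean less growth of the strain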
Conditions: S. cerevisiae deletion strains, growth OD

Measured: normalized growth

CCOc1ccc(C(=O)c2ccc(O)c(O)c2O)cc1
inactive: locus YJR075W, strain HOC1, hits give low values 0.928 | locus YKL009W, strain mrt4, hits give low values 0.983 | locus YKL068W, hits give low values 0.97 | locus YKL085W, strain MDH1 (second series), hits give low values 0.967 | locus YKL085W, strain MDH1, hits give low values 0.967 | locus YKR001C, strain vps1, hits give low values 0.916 | locus YKR026C, strain gcn3, hits give low values 0.941 | locus YKR091W, strain srl3, hits give low values 0.965 | locus YLL001W, strain dnm1, hits give low values 0.932 | locus YLL026W, hits give low values 0.952 | locus YLL041C, strain sdh2, hits give low values 0.937 | locus YLR027C, strain aat2, hits give low values 0.947 | locus YLR039C, strain RIC1, hits give low values 0.777 | locus YLR102C, strain apc9, hits give low values 0.995 | locus YLR113W, strain HOG1, hits give low values 0.903 | locus YLR258W, strain gsy2, hits give low values 0.934 | locus YLR262C, strain YPT6, hits give low values 0.896 | locus YLR320W, strain mms22, hits give low values 0.88 | locus YLR370C, strain arc18, hits give low values 0.95 | locus YLR384C, strain iki3, hits give low values 0.936 | locus YML032C, strain rad52, hits give low values 0.994 | locus YML120C, strain ndi1, hits give low values 0.928 | locus YML124C, strain tub3, hits give low values 0.967 | locus YMR078C, strain ctf18, hits give low values 0.965 | locus YMR125W, strain sto1, hits give low values 0.958 | locus YMR129W, hits give low values 0.963 | locus YMR307W, strain GAS1, hits give low values 0.787 | locus YNL067W, strain RPL9B, hits give low values 0.869 | locus YNL071W, strain lat1, hits give low values 0.963 | locus YNL183C, strain NPR1, hits give low values 0.852 | locus YNL248C, strain rpa49, hits give low values 0.98 | locus YNL250W, strain rad50, hits give low values 0.981 | locus YNL298W, strain CLA4, hits give low values 0.941 | locus YNL307C, strain MCK1, hits give low values 0.951 | locus YNL322C, strain KRE1 (second series), hits give low values 0.943 | locus YNR049C, strain mso1, hits give low values 0.954 | locus YOL006C, strain TOP1, hits give low values 0.656 | locus YOL012C, strain htz1 0.425 | locus YOR070C, strain gyp1, hits give low values 0.941 | locus YOR080W, strain dia2, hits give low values 0.954 | locus YOR136W, strain idh2, hits give low values 0.962 | locus YOR184W, strain ser1, hits give low values 0.882 | locus YOR231W, strain MKK1, hits give low values 0.931 | locus YOR270C, strain vph1, hits give low values 0.81 | locus YOR316C, strain cot1, hits give low values 0.983 | locus YPL055C, strain LGE1, hits give low values 0.841 | locus YPL240C, strain hsp82, hits give low values 0.949 | locus YPL241C, strain CIN2, hits give low values 0.969 | locus YPL256C, strain CLN2, hits give low values 0.984 | locus YPR119W, strain clb2, hits give low values 0.991 | locus YPR141C, strain kar3, hits give low values 0.964
active: locus YKL160W, strain elf1, hits give low values 0.9 | locus YLR058C, strain SHM2, hits give low values 0.631 | locus YLR221C, strain rsa3, hits give low values 0.887 | locus YLR262C, strain YPT6 (second series), hits give low values 0.803 | locus YLR268W, strain sec22, hits give low values 0.84 | locus YLR330W, strain CHS5, hits give low values 0.884 | locus YLR342W, strain FKS1, hits give low values 0.891 | locus YLR357W, strain rsc2, hits give low values 0.691 | locus YLR371W, strain rom2, hits give low values 0.776 | locus YLR418C, strain cdc73, hits give low values 0.715 | locus YML016C, strain PPZ1, hits give low values 0.83 | locus YMR058W, strain fet3, hits give low values 0.384 | locus YMR205C, strain PFK2, hits give low values 0.825 | locus YMR223W, strain ubp8, hits give low values 0.874 | locus YMR231W, strain pep5, hits give low values 0.9 | locus YMR263W, strain SAP30, hits give low values 0.884 | locus YNL153C, strain GIM3, hits give low values 0.853 | locus YNL209W, strain ssb2, hits give low values 0.76 | locus YNL233W, strain BNI4, hits give low values 0.866 | locus YNL271C, strain bni1, hits give low values 0.911 | locus YNL322C, strain KRE1, hits give low values 0.821 | locus YNR052C, strain pop2, hits give low values 0.792 | locus YOL147C, strain pex11, hits give low values 0.84 | locus YOR001W, strain rrp6, hits give low values 0.867 | locus YOR061W, strain CKA2, hits give low values 0.852 | locus YOR069W, strain VPS5, hits give low values 0.88 | locus YOR083W, strain WHI5, hits give low values 0.887 | locus YOR106W, strain vam3, hits give low values 0.711 | locus YOR144C, strain elg1, hits give low values 0.867 | locus YOR265W, strain rbl2, hits give low values 0.913 | locus YOR290C, strain snf2, hits give low values 0.67 | locus YPL051W, strain arl3, hits give low values 0.807 | locus YPL078C, strain atp4, hits give low values 0.885 | locus YPL106C, strain sse1, hits give low values 0.839 | locus YPR163C, strain tif3, hits give low values 0.901 | locus YPR167C, strain met16, hits give low values 0.897 | strain wtn01, hits give low values 0.864

— PubChem BioAssay AID1159580 (chemical genetic matrix, 2015)
